Assay results taken from PubChem BioAssay AID2101 (National Center for Advancing Translational Sciences (NCATS), 2009).
Where “and” joins values, the source holds several entries; their conditions need not be identical. Equal values may be shown once. Out of some 330,000 compounds screened, about 300 (0.091%) were called active. Roughly 4% stayed inconclusive and do not appear here. Calls come from the whole dose curve; as a rule, active = well fitted inhibition curve with a large enough effect; inconclusive = small, poorly fitted or top-dose-only effect, or effect the other way, or another doubt; inactive = no such curve, though single readings can be large or run the other way. Shown is part of a subset that was picked to be rich in actives. A call without a number means that no potency is given here. A structure can be active in one record and inactive in another.

These compounds were tested against Lysosomal acid glucosylceramidase (Homo sapiens) (UniProt P04062) (assay: qHTS Assay for Inhibitors and Activators of N370S glucocerebrosidase as a Potential Chaperone Treatment of Gaucher Disease). Conditions: N370S GC spleen homogenate, 4MU-glucoside fluorescence; series mostly up to 59.4 µM.
Description: NIH Chemical Genomics Center [NCGC]
NIH Molecular Libraries Probe Production Centers Network [MLPCN]
Assay Submitter (PI): Wei Zheng
Glucocerebrosidase (GC) catalyzes the hydrolysis of beta-glucocerebroside to glucose and ceramide in lysosomes. Mutations in the glucocerebrosidase gene result in Gaucher disease, an autosomal recessive lysosomal storage disorder. Many of the mutations encountered in patients with Gaucher disease are missense alterations that may cause misfolding, decreased stability and/or mistrafficking of this lysosomal protein. […] These inhibitors include iminosugar analogs and three non-iminosugar inhibitors identified from a previous HTS of 62,000 compounds with the wild type recombinant enzyme. However, the enhancement of enzyme activity by the chaperone action of an enzyme inhibitor must be balanced against the direct inhibition of the enzyme. An enzyme activator could also function as a chaperone by binding to the enzyme and helping to correct its misfolding and mistrafficking. While activators for GC have not yet been identified, they may have better therapeutic potential than inhibitors. Therefore the discovery and development of chemical activators may provide a new strategy for the chaperone therapy.
We have optimized a new assay using N370S mutant GC derived from the spleen of a Gaucher patient. […] In addition, the MLPCN compound library has expanded, which increases the chance of finding new and better probes.
NCGC Assay Protocol Summary:
This is a fluorogenic enzyme assay with 4-methylumbelliferyl-beta-D-glucopyranoside as the substrate and N370S glucocerebrosidase from human spleen homogenate as the enzyme preparation. Upon the hydrolysis of this fluorogenic substrate, the resulting product, […] which can be detected by a standard fluorescence plate reader. Data were normalized to the controls for basal activity (without enzyme) and 100% activity (with enzyme). The AC50 values were determined from concentration-response data modeled with the standard Hill equation.
Assay buffer: 50 mM citric acid (titrated with potassium phosphate to pH 5.0), 100 mM potassium chloride, 10 mM sodium chloride, 1 mM magnesium chloride, 0.01% Tween-20.
1536-well assay protocol:
(1) Add 2 ul/well of spleen homogenate (27 ug final)
(2) Add 23 nL compounds in DMSO solution. The final titration was 0.5 nM to 58 uM.
(3) Add 2 ul of substrate (1 mM final)
(4) Incubate at 37C for 40 min.
(5) Add 2 ul stop solution (1M NaOH and 1M Glycine mixture, pH 10)
(6) Detect the assay plate in a ViewLux plate reader (PerkinElmer) with Ex=365 nm and Em=440nm.
Keywords: Glucocerebrosidase, beta-glucosidase, Gaucher Disease, pharmacological chaperone, chaperone therapy, high throughput screening, glucocerebrosidase inhibitor, MLSMR, MLSCN, NIH Roadmap, qHTS and NCGC
Potency is the fitted concentration of half-maximal effect.

Row | SMILES | Potency
1 | CC(Cl)Cl | inactive
2 | CC(C)CC(C)Nc1ccc(Nc2ccccc2)cc1 (stereo not given) | inactive
3 | CC(=O)[O][Sn]([c]1ccccc1)([c]1ccccc1)[c]1ccccc1 | inactive
4 | CC(CCC(=O)O)C1CCC2C3C(O)C[C@@H]4CC(O)CC[C@@]4(C)C3CC[C@@]12C (stereo not given in full) | inactive
5 | CNCC[C@H](Oc1ccc(C(F)(F)F)cc1)c1ccccc1 | inactive and 8.91 µM (active)
